What all share (assay): PBM; 200 nM protein, PBS
What all share (conditions): dsDNA, one strand shown

Assay [1] has as its target SHOX (Homo sapiens, UniProt O15266 103-189).
Assay [2] concerns the target SHOX (Homo sapiens, UniProt O15266 103-189, R173C).
Assay [3] concerns the target HOXD13 (Homo sapiens, UniProt P35453 263-343, T313R).
Assay [4] addresses HOXD13 (Homo sapiens, UniProt P35453 263-343).
Assay [5] has as its target HOXD13 (Homo sapiens, UniProt P35453 263-343, T313A).
Assay [6] has as its target ALX3 (Homo sapiens, UniProt O95076 139-225, N203Q).
Assay [7] deals with ALX3 (Homo sapiens, UniProt O95076 139-225).
Assay [8] concerns the target VAX1 (Homo sapiens, UniProt Q5SQQ9 86-172).
Assay [9] has as its target ALX3 (Homo sapiens, UniProt O95076 139-225, L168Q).
The target in assay [10] is ALX3 (Homo sapiens, UniProt O95076 139-225, L168V).
In assay [11] the target is VAX1 (Homo sapiens, UniProt Q5SQQ9 86-172, T142I).
The target in assay [12] is ALX3 (Homo sapiens, UniProt O95076 139-225, N203S).
For assay [13], the target named is VAX1 (Homo sapiens, UniProt Q5SQQ9 86-172, K157R).
Assay [14] concerns the target NKX3-2 (Homo sapiens, UniProt P78367 192-278, P234S).
Assay [15] addresses NKX3-2 (Homo sapiens, UniProt P78367 192-278).

Chain of VAX1 (Homo sapiens, UniProt Q5SQQ9 86-172) (Q5SQQ9 86-172): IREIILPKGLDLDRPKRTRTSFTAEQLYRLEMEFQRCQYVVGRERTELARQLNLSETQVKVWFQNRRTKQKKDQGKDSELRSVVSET
Chain of HOXD13 (Homo sapiens, UniProt P35453 263-343) (P35453 263-343): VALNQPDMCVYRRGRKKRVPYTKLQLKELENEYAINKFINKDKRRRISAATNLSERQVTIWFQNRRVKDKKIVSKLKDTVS
Chain of VAX1 (Homo sapiens, UniProt Q5SQQ9 86-172, K157R) (Q5SQQ9 86-172 K157R): as the sequence (Q5SQQ9 86-172) above, with K72R counted along it
Chain of HOXD13 (Homo sapiens, UniProt P35453 263-343, T313A) (P35453 263-343 T313A): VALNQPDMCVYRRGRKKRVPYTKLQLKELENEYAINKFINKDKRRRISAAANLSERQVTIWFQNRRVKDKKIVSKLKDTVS
Chain of SHOX (Homo sapiens, UniProt O15266 103-189, R173C) (O15266 103-189 R173C): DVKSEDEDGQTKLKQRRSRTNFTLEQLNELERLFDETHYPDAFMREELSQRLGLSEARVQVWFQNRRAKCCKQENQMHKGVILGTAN
Chain of HOXD13 (Homo sapiens, UniProt P35453 263-343, T313R) (P35453 263-343 T313R): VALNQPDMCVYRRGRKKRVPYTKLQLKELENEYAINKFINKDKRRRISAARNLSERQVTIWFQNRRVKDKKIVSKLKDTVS
Chain of VAX1 (Homo sapiens, UniProt Q5SQQ9 86-172, T142I) (Q5SQQ9 86-172 T142I): as the sequence (Q5SQQ9 86-172) above, with T57I counted along it
Chain of SHOX (Homo sapiens, UniProt O15266 103-189) (O15266 103-189): as the sequence (O15266 103-189 R173C) above, with C71R counted along it
Chain of NKX3-2 (Homo sapiens, UniProt P78367 192-278) (P78367 192-278): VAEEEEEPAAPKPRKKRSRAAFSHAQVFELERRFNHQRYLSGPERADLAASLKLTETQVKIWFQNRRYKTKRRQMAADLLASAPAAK
Chain of NKX3-2 (Homo sapiens, UniProt P78367 192-278, P234S) (P78367 192-278 P234S): as the sequence (P78367 192-278) above, with P43S counted along it
Chain of ALX3 (Homo sapiens, UniProt O95076 139-225) (O95076 139-225): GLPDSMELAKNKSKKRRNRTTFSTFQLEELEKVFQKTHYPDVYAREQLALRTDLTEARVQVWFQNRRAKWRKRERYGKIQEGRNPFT
Chain of ALX3 (Homo sapiens, UniProt O95076 139-225, L168V) (O95076 139-225 L168V): as the sequence (O95076 139-225) above, with L30V counted along it
Chain of ALX3 (Homo sapiens, UniProt O95076 139-225, N203S) (O95076 139-225 N203S): as the sequence (O95076 139-225) above, with N65S counted along it
Chain of ALX3 (Homo sapiens, UniProt O95076 139-225, L168Q) (O95076 139-225 L168Q): as the sequence (O95076 139-225) above, with L30Q counted along it
Chain of ALX3 (Homo sapiens, UniProt O95076 139-225, N203Q) (O95076 139-225 N203Q): as the sequence (O95076 139-225) above, with N65Q counted along it

As for ACCCGGAC, the binding signal was 7.09 upbm affinity estimate (log intensity, higher = more binding, comparable within an allelic series) in the assay with SHOX [1] and 7.17 upbm affinity estimate (log intensity, higher = more binding, comparable within an allelic series) with SHOX [2].
For the sequence TCGCGCGA, the binding signal in the assay with SHOX [1] was 7.38 upbm affinity estimate (log intensity, higher = more binding, comparable within an allelic series); with SHOX [2], 7.28 upbm affinity estimate (log intensity, higher = more binding, comparable within an allelic series).
With CCAGAGGC, the binding signal with SHOX [1] was 7.17 upbm affinity estimate (log intensity, higher = more binding, comparable within an allelic series); in the assay with SHOX [2], 7.18 upbm affinity estimate (log intensity, higher = more binding, comparable within an allelic series).
For the sequence CTGAGGCA, the binding signal with SHOX [1] was 7.29 upbm affinity estimate (log intensity, higher = more binding, comparable within an allelic series); with SHOX [2], 7.31 upbm affinity estimate (log intensity, higher = more binding, comparable within an allelic series).
In the case of ACCCGCCC, the binding signal with SHOX [1] was 7.27 upbm affinity estimate (log intensity, higher = more binding, comparable within an allelic series); with SHOX [2], 7.22 upbm affinity estimate (log intensity, higher = more binding, comparable within an allelic series).
Consider CCGGGCGA, for which the binding signal in the assay with SHOX [1] is 7.31 upbm affinity estimate (log intensity, higher = more binding, comparable within an allelic series); with SHOX [2], 7.22 upbm affinity estimate (log intensity, higher = more binding, comparable within an allelic series).
For the sequence CCAAGGAG, the binding signal with SHOX [1] is 7.32 upbm affinity estimate (log intensity, higher = more binding, comparable within an allelic series); in the assay with SHOX [2] it was 7.21 upbm affinity estimate (log intensity, higher = more binding, comparable within an allelic series).
AGCCGCCG: the binding signal with SHOX [1] is 7.12 upbm affinity estimate (log intensity, higher = more binding, comparable within an allelic series); with HOXD13 [3], 9.48 upbm affinity estimate (log intensity, higher = more binding, comparable within an allelic series); in the assay with SHOX [2], 7.19 upbm affinity estimate (log intensity, higher = more binding, comparable within an allelic series); with HOXD13 [4] it was 9.52 upbm affinity estimate (log intensity, higher = more binding, comparable within an allelic series); with HOXD13 [5], 9.57 upbm affinity estimate (log intensity, higher = more binding, comparable within an allelic series).
With CGGCCTCC, the binding signal with SHOX [1] is 6.98 upbm affinity estimate (log intensity, higher = more binding, comparable within an allelic series); with SHOX [2], 7.08 upbm affinity estimate (log intensity, higher = more binding, comparable within an allelic series).
Turning to ACCTGAGG, the binding signal in the assay with SHOX [1] is 7.18 upbm affinity estimate (log intensity, higher = more binding, comparable within an allelic series); with SHOX [2], 7.27 upbm affinity estimate (log intensity, higher = more binding, comparable within an allelic series).
Consider CCCAGCGC, for which the binding signal was 7.21 upbm affinity estimate (log intensity, higher = more binding, comparable within an allelic series) in the assay with SHOX [1]; 9.41 upbm affinity estimate (log intensity, higher = more binding, comparable within an allelic series) in the assay with HOXD13 [3]; 7.13 upbm affinity estimate (log intensity, higher = more binding, comparable within an allelic series) with SHOX [2]; 9.38 upbm affinity estimate (log intensity, higher = more binding, comparable within an allelic series) with HOXD13 [4]; 9.56 upbm affinity estimate (log intensity, higher = more binding, comparable within an allelic series) with HOXD13 [5].
For CCAGTTTA, the binding signal is 8.2 upbm affinity estimate (log intensity, higher = more binding, comparable within an allelic series) with SHOX [1] and 7.55 upbm affinity estimate (log intensity, higher = more binding, comparable within an allelic series) with SHOX [2].
AGCCACCG: the binding signal with SHOX [1] was 7.07 upbm affinity estimate (log intensity, higher = more binding, comparable within an allelic series); with HOXD13 [3] it was 9.53 upbm affinity estimate (log intensity, higher = more binding, comparable within an allelic series); with SHOX [2], 7.05 upbm affinity estimate (log intensity, higher = more binding, comparable within an allelic series); with HOXD13 [4], 9.56 upbm affinity estimate (log intensity, higher = more binding, comparable within an allelic series); in the assay with HOXD13 [5] it was 9.66 upbm affinity estimate (log intensity, higher = more binding, comparable within an allelic series).
As for GCGGCGGA, the binding signal in the assay with SHOX [1] was 7.1 upbm affinity estimate (log intensity, higher = more binding, comparable within an allelic series); with SHOX [2], 7.11 upbm affinity estimate (log intensity, higher = more binding, comparable within an allelic series).
As for GGACGTCC, the binding signal was 7.52 upbm affinity estimate (log intensity, higher = more binding, comparable within an allelic series) in the assay with SHOX [1]; 7.88 upbm affinity estimate (log intensity, higher = more binding, comparable within an allelic series) in the assay with ALX3 [6]; 7.3 upbm affinity estimate (log intensity, higher = more binding, comparable within an allelic series) with SHOX [2]; 7.9 upbm affinity estimate (log intensity, higher = more binding, comparable within an allelic series) with ALX3 [7]; 7.88 upbm affinity estimate (log intensity, higher = more binding, comparable within an allelic series) with VAX1 [8]; 7.79 upbm affinity estimate (log intensity, higher = more binding, comparable within an allelic series) with ALX3 [9]. For the same sequence, the binding signal was 7.85 upbm affinity estimate (log intensity, higher = more binding, comparable within an allelic series) with ALX3 [10]; 7.46 upbm affinity estimate (log intensity, higher = more binding, comparable within an allelic series) with VAX1 [11]; 7.79 upbm affinity estimate (log intensity, higher = more binding, comparable within an allelic series) in the assay with ALX3 [12]; 7.64 upbm affinity estimate (log intensity, higher = more binding, comparable within an allelic series) with VAX1 [13].
As to CAATCTTC, the binding signal in the assay with SHOX [1] was 7.99 upbm affinity estimate (log intensity, higher = more binding, comparable within an allelic series); with SHOX [2] it was 7.51 upbm affinity estimate (log intensity, higher = more binding, comparable within an allelic series).
In the case of CCGGATGC, the binding signal was 6.64 upbm affinity estimate (log intensity, higher = more binding, comparable within an allelic series) with SHOX [1]; 7.08 upbm affinity estimate (log intensity, higher = more binding, comparable within an allelic series) with SHOX [2]; 6.72 upbm affinity estimate (log intensity, higher = more binding, comparable within an allelic series) with VAX1 [8]; 6.89 upbm affinity estimate (log intensity, higher = more binding, comparable within an allelic series) in the assay with VAX1 [11]; 6.77 upbm affinity estimate (log intensity, higher = more binding, comparable within an allelic series) with VAX1 [13].
For the sequence AGGGAAAC, the binding signal with SHOX [1] was 7.15 upbm affinity estimate (log intensity, higher = more binding, comparable within an allelic series); with SHOX [2], 7.22 upbm affinity estimate (log intensity, higher = more binding, comparable within an allelic series).
For the sequence CCGCGCCA, the binding signal is 7.12 upbm affinity estimate (log intensity, higher = more binding, comparable within an allelic series) with SHOX [1] and 7.11 upbm affinity estimate (log intensity, higher = more binding, comparable within an allelic series) in the assay with SHOX [2].
Consider CCGAGGGA, for which the binding signal was 7.05 upbm affinity estimate (log intensity, higher = more binding, comparable within an allelic series) with SHOX [1]; 7.2 upbm affinity estimate (log intensity, higher = more binding, comparable within an allelic series) in the assay with SHOX [2]; 7.35 upbm affinity estimate (log intensity, higher = more binding, comparable within an allelic series) with VAX1 [8]; 7.23 upbm affinity estimate (log intensity, higher = more binding, comparable within an allelic series) with VAX1 [11]; 7.35 upbm affinity estimate (log intensity, higher = more binding, comparable within an allelic series) with VAX1 [13].
Regarding GCCTGCCA, the binding signal with SHOX [1] is 7.25 upbm affinity estimate (log intensity, higher = more binding, comparable within an allelic series); with SHOX [2], 7.26 upbm affinity estimate (log intensity, higher = more binding, comparable within an allelic series).
As to CGCAGCCG, the binding signal in the assay with SHOX [1] was 7.02 upbm affinity estimate (log intensity, higher = more binding, comparable within an allelic series); in the assay with SHOX [2] it was 7.12 upbm affinity estimate (log intensity, higher = more binding, comparable within an allelic series).
Turning to GCCCAAGC, the binding signal in the assay with SHOX [1] is 7.26 upbm affinity estimate (log intensity, higher = more binding, comparable within an allelic series); with SHOX [2] it was 7.23 upbm affinity estimate (log intensity, higher = more binding, comparable within an allelic series).
In the case of CGGGGCCA, the binding signal is 6.97 upbm affinity estimate (log intensity, higher = more binding, comparable within an allelic series) with SHOX [1] and 7.1 upbm affinity estimate (log intensity, higher = more binding, comparable within an allelic series) with SHOX [2].
Turning to GCATTACC, the binding signal with SHOX [1] is 8.63 upbm affinity estimate (log intensity, higher = more binding, comparable within an allelic series); with SHOX [2], 7.62 upbm affinity estimate (log intensity, higher = more binding, comparable within an allelic series).
On to ATTACCTA, for which the binding signal with SHOX [1] is 9.59 upbm affinity estimate (log intensity, higher = more binding, comparable within an allelic series); in the assay with NKX3-2 [14] it was 11.2 upbm affinity estimate (log intensity, higher = more binding, comparable within an allelic series); with NKX3-2 [15], 11.2 upbm affinity estimate (log intensity, higher = more binding, comparable within an allelic series).
CCCAGCGA: the binding signal in the assay with SHOX [1] was 7.15 upbm affinity estimate (log intensity, higher = more binding, comparable within an allelic series); with SHOX [2] it was 7.2 upbm affinity estimate (log intensity, higher = more binding, comparable within an allelic series).
Take CGGGCGTC: the binding signal is 7.36 upbm affinity estimate (log intensity, higher = more binding, comparable within an allelic series) with SHOX [1]; 7.21 upbm affinity estimate (log intensity, higher = more binding, comparable within an allelic series) with SHOX [2]; 10.6 upbm affinity estimate (log intensity, higher = more binding, comparable within an allelic series) with NKX3-2 [14]; 10.5 upbm affinity estimate (log intensity, higher = more binding, comparable within an allelic series) with NKX3-2 [15].

Values taken from paper PMC11006913.
